Experimental findings from PubChem BioAssay (NCATS) are described below.

Records with an inconclusive call do not appear. The source holds several records for some structures; these can differ, active in one and inactive in another. Calls of active or inactive are those of the source. Unless noted, the call rests on the fitted dose curve; in most records, active means well fitted curve in the direction sought with a large enough effect; inconclusive means small, poorly fitted or top-dose-only effect, or another doubt; inactive means no such curve, though single readings can be large; an effect the other way counts as inactive or inconclusive.

Test [1] addresses Methanococcus maripaludis chaperonin (MmCpn) (UniProt Q6LX38). The test can be described thus: High-Throughput Screening for Modulators of Cytosolic Chaperonin Activity: MmCpn Primary Screen (AID 488978).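 Further: 50 nM MmCpn enzyme hydrolysing 30 µM ATP at 37 °C; 0% is about no effect.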 In a few lines: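 Measures ATPase turnover of the M. maripaludis chaperonin (50 nM final) against 30 uM ATP over 10 min at 37C, with compound added 5 min beforehand at room temperature. ADP is quantified by HTRF immunodetection.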

For test [2], the target named is Transient receptor potential cation channel subfamily V member 1 (Homo sapiens) (UniProt Q8NER1). The test can be described thus: HTS Assay for Compounds that Act as Enhancers of the Vanilloid Receptor 1 (AID 488979). Further: 0% is about no effect. An outline of the steps: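 TRPV1 cells loaded with Fluo-8 calcium dye; compound added and Ca2+ signal (ex 480/em 520 nm) followed 3 min, then capsaicin at EC20 added and read 2 more min to detect enhancement.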

The target of test [3] is Thyrotropin receptor (Homo sapiens) (UniProt P16473). The test can be described thus: qHTS Assay for Antagonists of the Thyroid Stimulating Hormone Receptor (AID 488980). Further: series mostly up to about 58 µM; 0% is about no effect. In a few lines: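 Cells expressing human TSHR (HEK293) are dispensed in HBSS/HEPES containing 70 uM RO 20-1724, compound is added, then TSH at EC80 (4 nM final). Antibody in lysis buffer follows, 30 minutes at room temperature before HTRF detection.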
In general terms: In qHTS, concentration-response curves come from the screen itself.

Test [4] deals with D(1A) dopamine receptor (Homo sapiens) (UniProt P21728). Put plainly: HTS Assay for Allosteric Agonists of the Human D1 Dopamine Receptor: Primary Screen for Potentiators (AID 488982). Further: 0% is about no effect. In a few lines: (§1)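 Tetracycline-induced HEK293 Trex D1 cells with forced coupling to calcium, loaded with no-wash calcium dye; kinetic fluorescence read 180 s after compound addition for agonism, then a further 180 s after an EC20 dopamine challenge for potentiation.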

Test [5] can be described thus: qHTS for Inhibitors of Cell Surface uPA Generation: Validation Assay (AID 493164).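 Further: RAW 264.7 macrophage cells exposed to compound for 18 h; 0% is about no effect.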 An outline of the steps:
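RAW 264.7, 4000 cells/well, o/n plating; cpd 7-pt 1:5 dilution 2.45 nM–38.3 uM final; 18 h, 37 C/5% CO2; ATP-Lite, 5 s luminescence exposure.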

Test [6] concerns the target Galactokinase (Homo sapiens) (UniProt P51570). The test can be described thus: qHTS Validation Assay for Inhibitors of Human Galactokinase (GALK) (AID 493189). Further: 0% is about no effect. An outline of the steps: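 Compounds were pin-transferred into ATP buffer, then GALK-galactose mix was added (final 5 nM enzyme, 100 uM galactose, 35 uM ATP). After 1 h at room temperature, remaining ATP was measured luminescently.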

Test [7] has as its target Peptidyl-prolyl cis-trans isomerase NIMA-interacting 1 (Homo sapiens) (UniProt Q13526). The test can be described thus: qHTS Validation Assay to Find Inhibitors of Pin1 (AID 504536; active means well fitted inhibition curve with a large enough effect in the polarisation, with a control signal flat, not every such curve was filed as active; the % refers to the polarisation;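 further: 0% = full Pin1 enzyme wells and -100% = no-enzyme wells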). In a few lines:
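Fluorescence polarization competition: compounds (titration) displace HiFluor-488-labeled Pin1-1b peptide from Pin1 (0.3 uM final) in pH 7.5 HEPES buffer with DTT, 10 min at room temperature; %Activity normalized to no-enzyme wells, curves fitted.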

Test [8] deals with Phosphoglycerate kinase, glycosomal (Trypanosoma brucei brucei) (UniProt P07378). The test can be described thus: qHTS Validation Assay to Find Inhibitors of Phosphoglycerate Kinase (AID 504547).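 Further: control wells lack PGK and mark full inhibition.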 An outline of the steps:
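PGK activity was coupled to GAPDH (100nM final), which generates the unstable substrate 1,3-bisphosphoglycerate in-well. Reactions ran 60 minutes at room temperature in 100mM TEA pH 7.6, 5mM MgCl2, 0.01% Tween-20, then Kinase-Glo Plus luminescence was read.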

Test [9] addresses phosphoglycerate mutase (Leishmania major) (UniProt Q4Q090). The test can be described thus: qHTS Validation Assay to Find Inhibitors of Phosphoglycerate Mutase (AID 504548).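 Further: end-point luminescence from Kinase-GloPlus after the PGAM reaction; series mostly up to about 58 µM; on the % scale 0 is the no-effect control and ±100 the full control effect.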 In a few lines: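 L. major PGAM (1.25nM final) was added to substrate buffer and pinned compound, incubated 45 minutes at room temperature, then Kinase-GloPlus added; luminescence read after 10 minutes. Buffer: 100 mM TEA pH 7.6, 5 mM MgCl2, 0.01% Tween-20.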

In test [10] the target is Ubiquitin carboxyl-terminal hydrolase 1 (Homo sapiens) (UniProt O94782). Put plainly: Inhibitors of USP1/UAF1: Pilot qHTS (AID 504865). Further: nearly all actives have a fitted effect of over 35% in size. Further: potency means the concentration at half of the fitted maximal effect. An outline of the steps:
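Kinetic fluorescence assay: 1nM USP1/UAF1, 15 min compound preincubation, then 150nM Ub-Rho; 480/540 nm.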

In test [11] the target is D(1A) dopamine receptor (Homo sapiens) (UniProt P21728). Put plainly: HTS Assay for Allosteric Agonists of the Human D1 Dopamine Receptor: Primary Screen for Antagonists (AID 488983).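 Further: calcium flux response to an EC80 dopamine challenge measured with no-wash dye; on the % scale 0 is the no-effect control and ±100 the full control effect; nearly all actives have a fitted effect of over 65% in size.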 In a few lines:
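Screening of inducible HEK293 T-REx D1 cells: compound first, EC80 dopamine 180 s later, each phase read kinetically for calcium over 180 s.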

Test [12] addresses ATP-dependent 6-phosphofructokinase (Trypanosoma brucei brucei) (UniProt O15648). Put plainly: qHTS Assay to Find Inhibitors of T. brucei phosphofructokinase: hit validation (AID 492961).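 Further: luminescence reports ADP formed as PFK phosphorylates fructose-6-phosphate with ATP; series mostly up to about 51 µM; on the % scale 0 is the no-effect control and ±100 the full control effect.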 In a few lines: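 Compounds titrated; %activity normalized to 0x and 1x enzyme controls, curve-fitted. Readout: ADP-Glo luminescence after 45 min room-temperature reaction of 1.25 nM PFK, 0.1 mM ATP, 0.5 mM F6P, pH 8.0.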

The nature of test [13]: Validation screen for small molecules that induce genotoxicity in human embryonic kidney (HEK293T) cells expressing luciferase-tagged ELG1 (AID 493106). Further: potency means the concentration at half of the fitted maximal effect. An outline of the steps: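 Reporter-gene quantitative HTS in HEK293T cells carrying luciferase-tagged ELG1, whose level climbs under genotoxic stress. Compound exposure lasts 16 hr at 37 °C before luciferase detection.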

Test [14] has as its target Thyrotropin-releasing hormone receptor (Homo sapiens) (UniProt P34981). The test can be described thus: qHTS for Small Molecule Agonists and Allosteric Enhancers of Human TRH Receptor: Validation Screen for Agonists (AID 493127;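 active means calcium activation more than 3 SD above the typical response in the agonist read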;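 further: intracellular calcium rise by fluo-8 fluorescence before TRH EC20 addition; 0% is about no effect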). To be noted: TRH receptor agonist cell assay; at 2 µM; stronger effect = higher value. An outline of the steps:
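Gq-coupled calcium mobilization in TRHR cells after compound addition, monitored kinetically with fluo-8 dye on an FDSS reader.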

Test [15] is described as follows: Nrf2 qHTS screen for inhibitors: Validation (AID 493153; active means well fitted inhibition curve with a large enough effect in the main read-out, with a control signal flat, not every such curve was filed as active). To be noted: Potency: luciferase luminescence; viability change: measured here: cytotoxicity max response. In a few lines: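 Dose-response validation uses reporter A549 cells with firefly luciferase under an antioxidant response element. Compounds stay on cells 18-24 h at 37°C, and luminescence indicates Nrf2-driven transcription.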

Test [16] is described as follows: Validation screen for small molecules that induce DNA re-replication in SW480 colon adenocarcinoma cells (AID 504364). Further: 0% is about no effect. In a few lines:
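Cells are treated 48 hr with test compound, stained 40 min with Hoechst at 37 C, and scanned for nuclear fluorescence; compounds inducing re-replication increase nuclei with elevated intensity.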

Test [17] can be described thus: qHTS for Inhibitors of ATXN expression: Validation of Cytotoxic Assay (AID 588349).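 Further: cells exposed to compound for 72 hr; on the % scale 0 is the no-effect control and ±100 the full control effect.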 An outline of the steps: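 HEK293, compound dose series, 72 hr / 37 degrees C; viability via CellTiter Glo (intracellular ATP).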
In test [18] the target is ATPase family AAA domain-containing protein 5 (Homo sapiens) (UniProt Q96QE3). Put plainly: Validation screen for small molecules that inhibit ELG1-dependent DNA repair in human embryonic kidney (HEK293T) cells expressing luciferase-tagged ELG1 (AID 493107).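 Further: cells co-treated with the DNA-damaging agent 5-fluorouridine alongside compound; series mostly up to about 46 µM; on the % scale 0 is the no-effect control and ±100 the full control effect; inhibitors lower the ELG1-luciferase luminescence signal; nearly all actives have a fitted effect of over 70% in size.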 An outline of the steps:
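Quantitative HTS in HEK293T cells carrying luciferase-tagged ELG1, stimulated with 5-fluorouridine alongside compound for 16 hr. Loss of luciferase signal marks inhibition of ELG1 response.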

For test [19], the target named is D(1A) dopamine receptor (Homo sapiens) (UniProt P21728). The test can be described thus: HTS Assay for Allosteric Agonists of the Human D1 Dopamine Receptor: Primary Screen for Agonists (AID 488981). Further: 0% is about no effect. In a few lines: as §1

Sequence of phosphoglycerate mutase (Leishmania major) (Q4Q090 1-553): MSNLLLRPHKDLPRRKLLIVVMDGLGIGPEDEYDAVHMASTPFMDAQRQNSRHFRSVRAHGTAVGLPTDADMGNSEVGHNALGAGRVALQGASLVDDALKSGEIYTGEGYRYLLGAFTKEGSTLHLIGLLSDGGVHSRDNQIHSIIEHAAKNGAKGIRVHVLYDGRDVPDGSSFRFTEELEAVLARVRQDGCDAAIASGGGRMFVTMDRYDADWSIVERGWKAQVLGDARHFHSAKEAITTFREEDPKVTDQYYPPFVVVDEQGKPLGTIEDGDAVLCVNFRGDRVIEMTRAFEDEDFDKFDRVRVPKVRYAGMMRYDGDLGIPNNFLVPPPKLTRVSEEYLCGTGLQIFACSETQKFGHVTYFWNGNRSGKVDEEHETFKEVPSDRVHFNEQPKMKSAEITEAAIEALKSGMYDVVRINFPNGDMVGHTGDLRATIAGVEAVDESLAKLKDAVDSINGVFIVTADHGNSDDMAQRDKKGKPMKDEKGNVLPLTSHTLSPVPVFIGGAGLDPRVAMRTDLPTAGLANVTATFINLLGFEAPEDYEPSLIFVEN
Sequence of Methanococcus maripaludis chaperonin (MmCpn) (Q6LX38 1-543): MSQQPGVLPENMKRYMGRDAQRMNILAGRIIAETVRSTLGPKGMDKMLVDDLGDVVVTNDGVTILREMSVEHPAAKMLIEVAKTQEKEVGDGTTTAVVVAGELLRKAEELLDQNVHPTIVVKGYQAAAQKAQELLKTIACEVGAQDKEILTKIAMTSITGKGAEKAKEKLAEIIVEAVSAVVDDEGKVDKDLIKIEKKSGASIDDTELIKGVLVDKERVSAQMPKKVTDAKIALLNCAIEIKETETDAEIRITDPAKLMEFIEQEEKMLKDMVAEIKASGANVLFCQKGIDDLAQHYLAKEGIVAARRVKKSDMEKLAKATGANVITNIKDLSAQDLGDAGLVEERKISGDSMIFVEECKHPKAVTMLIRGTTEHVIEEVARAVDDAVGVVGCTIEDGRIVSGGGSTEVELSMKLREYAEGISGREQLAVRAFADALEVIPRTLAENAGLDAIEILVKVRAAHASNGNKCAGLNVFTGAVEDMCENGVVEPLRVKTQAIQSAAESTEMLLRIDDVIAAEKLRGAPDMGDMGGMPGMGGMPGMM
Sequence of Transient receptor potential cation channel subfamily V member 1 (Homo sapiens) (Q8NER1 whole entry, looked up): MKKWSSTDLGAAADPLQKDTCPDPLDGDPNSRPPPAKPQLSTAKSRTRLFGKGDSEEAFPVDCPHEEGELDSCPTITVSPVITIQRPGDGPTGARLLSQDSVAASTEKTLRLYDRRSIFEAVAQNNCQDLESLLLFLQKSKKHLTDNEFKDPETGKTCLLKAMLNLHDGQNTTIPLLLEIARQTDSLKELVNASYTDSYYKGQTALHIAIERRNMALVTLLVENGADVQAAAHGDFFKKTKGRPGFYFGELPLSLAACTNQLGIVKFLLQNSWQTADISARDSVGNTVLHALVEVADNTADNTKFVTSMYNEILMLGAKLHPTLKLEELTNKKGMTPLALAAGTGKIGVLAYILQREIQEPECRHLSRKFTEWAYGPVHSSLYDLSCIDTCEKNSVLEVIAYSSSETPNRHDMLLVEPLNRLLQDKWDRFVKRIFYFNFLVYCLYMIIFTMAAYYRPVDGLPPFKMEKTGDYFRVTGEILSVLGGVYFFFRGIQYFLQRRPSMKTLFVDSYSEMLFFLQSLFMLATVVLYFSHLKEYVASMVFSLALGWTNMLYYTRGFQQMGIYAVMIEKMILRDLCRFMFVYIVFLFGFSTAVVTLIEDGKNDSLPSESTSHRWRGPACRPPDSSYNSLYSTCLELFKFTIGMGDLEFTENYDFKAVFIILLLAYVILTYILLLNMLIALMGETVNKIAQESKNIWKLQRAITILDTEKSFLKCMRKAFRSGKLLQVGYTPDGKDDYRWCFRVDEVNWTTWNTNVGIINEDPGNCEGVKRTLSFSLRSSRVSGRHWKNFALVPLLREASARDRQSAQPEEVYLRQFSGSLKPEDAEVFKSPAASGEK
Sequence of Thyrotropin receptor (Homo sapiens) (P16473 whole entry, looked up): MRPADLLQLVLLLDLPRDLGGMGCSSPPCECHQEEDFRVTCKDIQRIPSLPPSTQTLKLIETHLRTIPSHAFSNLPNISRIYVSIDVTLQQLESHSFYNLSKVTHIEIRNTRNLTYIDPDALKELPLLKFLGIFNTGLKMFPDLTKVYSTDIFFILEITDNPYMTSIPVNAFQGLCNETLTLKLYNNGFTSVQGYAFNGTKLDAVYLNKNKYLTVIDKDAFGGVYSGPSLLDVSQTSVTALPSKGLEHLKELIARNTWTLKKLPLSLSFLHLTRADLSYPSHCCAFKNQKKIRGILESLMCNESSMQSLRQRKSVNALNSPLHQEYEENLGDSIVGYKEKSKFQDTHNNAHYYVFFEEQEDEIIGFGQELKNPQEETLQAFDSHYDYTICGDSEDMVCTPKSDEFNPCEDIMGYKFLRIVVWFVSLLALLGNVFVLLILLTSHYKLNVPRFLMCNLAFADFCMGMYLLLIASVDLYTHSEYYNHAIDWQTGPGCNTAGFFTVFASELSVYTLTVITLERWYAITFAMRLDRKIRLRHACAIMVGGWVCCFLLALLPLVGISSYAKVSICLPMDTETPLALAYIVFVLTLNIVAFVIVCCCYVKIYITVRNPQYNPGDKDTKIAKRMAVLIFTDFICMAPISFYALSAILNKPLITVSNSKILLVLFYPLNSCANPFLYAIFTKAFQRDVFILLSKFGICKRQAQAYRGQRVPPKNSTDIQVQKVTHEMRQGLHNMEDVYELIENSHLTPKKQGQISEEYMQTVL
Sequence of Galactokinase (Homo sapiens) (P51570 whole entry, looked up): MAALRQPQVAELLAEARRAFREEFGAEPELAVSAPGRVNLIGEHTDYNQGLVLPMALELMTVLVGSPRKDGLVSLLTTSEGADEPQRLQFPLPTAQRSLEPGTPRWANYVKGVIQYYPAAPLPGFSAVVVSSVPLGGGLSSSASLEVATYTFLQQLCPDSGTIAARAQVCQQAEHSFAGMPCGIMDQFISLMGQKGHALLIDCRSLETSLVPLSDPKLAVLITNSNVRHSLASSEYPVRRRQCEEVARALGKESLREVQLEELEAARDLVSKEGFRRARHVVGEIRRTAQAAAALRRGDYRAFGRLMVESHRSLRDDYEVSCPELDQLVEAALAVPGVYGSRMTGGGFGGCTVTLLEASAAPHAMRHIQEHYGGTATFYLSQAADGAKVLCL
Sequence of Thyrotropin-releasing hormone receptor (Homo sapiens) (P34981 whole entry, looked up): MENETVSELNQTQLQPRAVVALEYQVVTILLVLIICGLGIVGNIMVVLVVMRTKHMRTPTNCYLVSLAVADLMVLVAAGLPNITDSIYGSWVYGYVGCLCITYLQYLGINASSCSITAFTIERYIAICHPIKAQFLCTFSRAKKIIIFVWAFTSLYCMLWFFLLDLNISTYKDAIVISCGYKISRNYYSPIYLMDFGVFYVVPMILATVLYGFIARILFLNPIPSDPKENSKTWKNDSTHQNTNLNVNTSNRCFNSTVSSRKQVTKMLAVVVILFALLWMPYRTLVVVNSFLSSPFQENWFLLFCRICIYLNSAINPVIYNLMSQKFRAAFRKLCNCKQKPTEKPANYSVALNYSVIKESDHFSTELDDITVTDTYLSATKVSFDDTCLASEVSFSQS
Sequence of Phosphoglycerate kinase, glycosomal (Trypanosoma brucei brucei) (P07378 whole entry, looked up): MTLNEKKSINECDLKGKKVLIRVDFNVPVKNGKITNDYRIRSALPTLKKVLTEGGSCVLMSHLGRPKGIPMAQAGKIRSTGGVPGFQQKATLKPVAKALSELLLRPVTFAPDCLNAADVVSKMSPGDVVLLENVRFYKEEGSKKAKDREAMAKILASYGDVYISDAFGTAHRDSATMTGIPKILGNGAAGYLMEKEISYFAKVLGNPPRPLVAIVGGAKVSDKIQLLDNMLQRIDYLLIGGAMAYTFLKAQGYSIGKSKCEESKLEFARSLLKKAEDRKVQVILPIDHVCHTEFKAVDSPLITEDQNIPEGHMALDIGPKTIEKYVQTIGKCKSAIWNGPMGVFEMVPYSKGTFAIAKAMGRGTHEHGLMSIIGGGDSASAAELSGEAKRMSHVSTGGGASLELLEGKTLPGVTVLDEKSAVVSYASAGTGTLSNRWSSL
Sequence of D(1A) dopamine receptor (Homo sapiens) (P21728 whole entry, looked up): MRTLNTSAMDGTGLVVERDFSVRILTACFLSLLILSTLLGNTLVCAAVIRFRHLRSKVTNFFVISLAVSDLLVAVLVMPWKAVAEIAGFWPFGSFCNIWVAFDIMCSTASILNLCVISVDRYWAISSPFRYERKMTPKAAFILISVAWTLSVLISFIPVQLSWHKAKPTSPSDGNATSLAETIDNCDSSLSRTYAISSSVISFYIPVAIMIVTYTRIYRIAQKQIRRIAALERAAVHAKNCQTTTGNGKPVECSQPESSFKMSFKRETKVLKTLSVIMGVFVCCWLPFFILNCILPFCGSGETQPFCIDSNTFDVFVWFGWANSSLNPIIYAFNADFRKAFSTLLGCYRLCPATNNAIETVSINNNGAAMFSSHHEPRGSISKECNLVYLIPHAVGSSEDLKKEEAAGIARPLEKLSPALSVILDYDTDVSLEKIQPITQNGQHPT
Sequence of Peptidyl-prolyl cis-trans isomerase NIMA-interacting 1 (Homo sapiens) (Q13526 whole entry, looked up): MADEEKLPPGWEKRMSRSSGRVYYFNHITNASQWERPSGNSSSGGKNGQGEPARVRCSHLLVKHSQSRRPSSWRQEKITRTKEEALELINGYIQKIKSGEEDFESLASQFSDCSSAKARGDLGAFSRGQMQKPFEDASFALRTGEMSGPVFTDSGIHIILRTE

With `O=C(Nc1ccc([N+](=O)[O-])cc1Cl)c1cc(Cl)ccc1O`, the compound was classed as inactive in [1], in test [2], in test [3], in test [5] and in test [9]. In addition, the Potency entry in test [4], in [6], in [7], in test [8] and in [10] was “inactive” in each case.

As to `NCCCCCC(=O)O`, the call in test [1], in [2], in test [3], in test [5], in test [9] and in test [17] was inactive. The Potency result in test [4], in test [11], in test [12], in test [13], in test [15] and in test [6] was “inactive” each time. Also, the Potency entry in test [16], in test [8] and in [10] was “inactive” throughout. Also, in test [14], the activation was 0.0625% (inactive). Further, the viability change in test [15] turned out to be 0%.

On to `NCCS(=O)(=O)O`, for which the result in test [1], in test [2], in test [3], in [5] and in test [17] was inactive. For the same compound, the Potency entry in [4], in test [11], in test [13], in [18], in test [15] and in test [6] was “inactive” in each case. Also, the Potency entry in test [16], in test [7], in [8] and in [10] was “inactive” throughout. In addition, in test [14], the activation was 1.12% (inactive). For the same compound, the viability change in [15] was -6.75%.

With `CC(C)C(=O)Nc1ccc([N+](=O)[O-])c(C(F)(F)F)c1`, the compound was classed as inactive in test [1], in test [2], in [3], in test [5] and in test [17]. The Potency entry in test [19], in [11], in test [18], in test [6], in test [16] and in test [7] was “inactive” in each case. The Potency result in test [8] and in test [10] was “inactive” in each case. For the same compound, the activation in test [14] is -0.438% (inactive).

With `O=c1c(-c2ccc(O)cc2)coc2cc(O)cc(O)c12`, the call in test [1], in [2], in test [3], in test [5] and in [17] was inactive. The Potency entry in test [4], in [11], in [15], in [6], in test [16] and in [7] was “inactive” in each case. Besides, the Potency entry in [10] was “inactive”. In addition, the Potency in test [13] is 9.2 µM (active). Further, in test [15], the viability change was -6.66%.

Take `NC(=O)NO`: the call in test [1], in test [2], in test [3], in [5], in [9] and in [17] was inactive. Further, the Potency entry in test [19], in test [4], in [11], in test [13], in test [18] and in test [15] was “inactive” in each case. The Potency result in test [6], in test [16], in test [7], in test [8] and in [10] was “inactive” in each case. Also, the activation in test [14] is 1.12% (inactive). Besides, the viability change in test [15] was -1.36%.

`CC(C)(Oc1ccc(C2CC2(Cl)Cl)cc1)C(=O)O` (stereo not drawn): the call in test [1], in test [2], in test [3], in [5], in test [9] and in test [17] was inactive. For the same compound, the Potency result in test [19], in test [4], in [11], in test [12], in test [13] and in test [18] was “inactive” each time. Further, the Potency result in test [15], in [6], in [16], in test [7], in [8] and in [10] was “inactive” each time. Also, in [15], the viability change was determined as 9.29%.

Turning to `NCCc1cnc[nH]1`, the compound was classed as inactive in test [1], in test [2], in test [3], in [5], in test [9] and in test [17]. Moreover, the Potency result in test [19], in [4], in test [11], in test [13], in test [18] and in [15] was “inactive” each time. The Potency entry in test [6], in test [16] and in [7] was “inactive” throughout. For the same compound, the activation in test [14] was 1.06% (inactive). For the same compound, the viability change in [15] came out at 1.05%. Besides, the Potency in test [10] is 44.7 µM (active) and inactive.
